# Experimental data: PubChem BioAssay (NCI)
# About 83,000 compounds went through this panel and 20% of them were active in at least one assay; those are over-represented in the sample as a whole.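 Method: cells in 96-well plates; compound added at one concentration; 48 h incubation; percent growth measured; values under 10 scored active.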 Active and inactive are the calls of the source.
# System: 786-0 renal
# Assay: NCI-60 one-dose screen, 48 h (100 = growth as untreated, 0 = no growth, -100 = all killed)
# Settings: 10 µM unless noted
row,SMILES,growth
1,OCCn1cc(-c2nc3ccc4[nH]ncc4c3c3c2CCCC3)cn1,43.1% (inactive)
2,Cn1cc(-c2cc(N)n3nc(-c4c[nH]c5ccc(F)cc45)cc3n2)c2cccnc21,-95.2% (active)
3,COc1ccc2c(c1)N=c1c-2cc2c(O)[nH]c(=S)n2c1=O,35.3% (inactive)
4,O=C(NN1C(=O)/C(=C/C=C/c2ccc([N+](=O)[O-])o2)SC1=S)c1ccncc1,-79.9% (active)
5,Cn1cc(-c2cc(N)n3nc(-c4c[nH]c5ccccc45)cc3n2)c2cc(Br)ccc21,-73.7% (active)
6,Cn1cc(-c2cc(N)n3nc(-c4c[nH]c5ccccc45)cc3n2)c2ccccc21,-81.6% (active)
7,O=C1c2cccc3c(N4CCN(c5ccccc5)CC4)ccc(c23)C(=O)N1c1cccc(-c2nn(-c3ccccc3)cc2-c2nc3ccccc3s2)c1,102% (inactive)
8,O=C(c1ccc(O)cc1)C1[C@H](c2ccccc2Br)[C@@H](c2ccccc2)NC12C(=O)Nc1ccccc12 (some centres not stated),28.8% (inactive)
9,COc1ccc(-c2cc(C(=O)N=Nc3c(O)[nH]c4ccc(Cl)cc34)c3ccccc3n2)cc1,72.4% (inactive)
10,CC(C)(C)OC(=O)N1CCC2(CC1)Oc1ccccc1[C@H]1CC(c3ccc(Br)cc3)=NN12,76.8% (inactive)
11,Cc1cc(C(NC(=O)CCCCCNc2cccc3c2C(=O)N(C2CCC(=O)CC2=O)C3=O)c2cccc(N(C)C)c2)c(O)c2ncccc12 (configuration not stated),2.23% (active)
12,O=C(c1ccc(O)cc1)C1[C@H](c2ccc(Cl)cc2)[C@@H](c2ccccc2)NC12C(=O)Nc1ccc(Br)cc12 (some centres not stated),-52.1% (active)
